The results in this text go back to article PMC7862700, “An all-to-all approach to the identification of sequence-specific readers for epigenetic DNA modifications on cytosine”.

Assay in all cases: DAPPL (digital affinity profiling via proximity ligation, sequencing); 10 mM Tris-HCl pH 7.5, 50 mM NaCl, 1 mM DTT, 4% glycerol, room temperature, 30 min; GST-TFs on glutathione beads, 16-mer random dsDNA library, 0.1% formaldehyde crosslink after washing; high values mean tight binding
One assay addresses T1, FLI1 (Homo sapiens, UniProt Q01543 1-452).
T1 sequence: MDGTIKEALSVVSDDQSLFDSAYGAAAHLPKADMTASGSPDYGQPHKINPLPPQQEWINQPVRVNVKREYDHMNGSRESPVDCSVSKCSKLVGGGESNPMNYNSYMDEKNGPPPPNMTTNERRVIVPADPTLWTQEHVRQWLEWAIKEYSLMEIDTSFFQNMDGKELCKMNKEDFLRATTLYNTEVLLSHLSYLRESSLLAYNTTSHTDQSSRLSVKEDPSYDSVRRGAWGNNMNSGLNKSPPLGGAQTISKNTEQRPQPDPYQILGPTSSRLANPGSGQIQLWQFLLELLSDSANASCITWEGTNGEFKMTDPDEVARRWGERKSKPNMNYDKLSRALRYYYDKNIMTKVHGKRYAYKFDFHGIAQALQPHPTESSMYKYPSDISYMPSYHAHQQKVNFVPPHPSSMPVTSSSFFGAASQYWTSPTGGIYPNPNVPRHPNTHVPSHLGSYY
The conditions noted are these: protein: recombinant; tags: N-terminal GST; dsDNA, one strand shown. In short, it runs like this: (§1)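 Sequencing on an Illumina NextSeq500 followed washing, crosslinking with 0.1% formaldehyde, proximity ligation (BsaI/T4 ligase, 1 h, 37 °C) and PCR amplification of pools that had been incubated for 30 min at room temperature with 200 nmole of a random double-stranded 16-mer DNA library in Tris/NaCl/DTT/glycerol buffer. Each pool held DNA-barcoded human transcription factors, expressed in yeast as GST fusions and captured on glutathione beads, plus a tag-only sample. Binding signal is a hexamer's read frequency for a factor divided by its frequency in the tag-only sample.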

For the next assay, the target named is T2, ELK1 (Homo sapiens, UniProt P19419 1-428).
T2 sequence: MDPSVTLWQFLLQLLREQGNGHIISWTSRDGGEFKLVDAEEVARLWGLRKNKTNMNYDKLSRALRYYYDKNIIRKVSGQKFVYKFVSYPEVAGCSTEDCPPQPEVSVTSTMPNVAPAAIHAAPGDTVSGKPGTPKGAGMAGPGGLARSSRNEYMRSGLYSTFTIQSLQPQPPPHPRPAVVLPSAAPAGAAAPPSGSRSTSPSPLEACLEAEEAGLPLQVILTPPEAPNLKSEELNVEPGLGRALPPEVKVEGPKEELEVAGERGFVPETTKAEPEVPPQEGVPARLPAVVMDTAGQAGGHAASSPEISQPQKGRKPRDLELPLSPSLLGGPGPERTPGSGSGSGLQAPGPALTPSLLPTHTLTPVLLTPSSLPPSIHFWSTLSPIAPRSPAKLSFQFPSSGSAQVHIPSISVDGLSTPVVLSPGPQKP
The conditions noted are these: protein: recombinant; tags: N-terminal GST; dsDNA, one strand shown. In short, it runs like this:
as §1

For another assay, the target named is T3, GABPA (Homo sapiens, UniProt Q06546 1-454).
T3 sequence: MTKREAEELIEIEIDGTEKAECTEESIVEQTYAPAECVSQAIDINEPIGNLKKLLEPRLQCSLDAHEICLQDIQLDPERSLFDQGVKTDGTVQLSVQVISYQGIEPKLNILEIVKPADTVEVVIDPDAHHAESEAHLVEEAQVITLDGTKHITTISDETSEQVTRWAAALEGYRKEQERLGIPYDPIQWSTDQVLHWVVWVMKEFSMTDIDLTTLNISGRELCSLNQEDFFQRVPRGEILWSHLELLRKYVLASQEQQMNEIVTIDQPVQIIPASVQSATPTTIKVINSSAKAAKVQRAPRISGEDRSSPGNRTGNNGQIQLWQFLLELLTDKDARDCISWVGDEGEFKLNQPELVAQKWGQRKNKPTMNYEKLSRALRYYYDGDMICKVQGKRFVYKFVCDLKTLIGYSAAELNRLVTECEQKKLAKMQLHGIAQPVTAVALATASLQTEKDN
Particulars: protein: recombinant; tags: N-terminal GST; dsDNA, one strand shown. In short, it runs like this:
as §1

For the next assay, the target named is T4, ERG (Homo sapiens, UniProt P11308 1-479).
T4 sequence: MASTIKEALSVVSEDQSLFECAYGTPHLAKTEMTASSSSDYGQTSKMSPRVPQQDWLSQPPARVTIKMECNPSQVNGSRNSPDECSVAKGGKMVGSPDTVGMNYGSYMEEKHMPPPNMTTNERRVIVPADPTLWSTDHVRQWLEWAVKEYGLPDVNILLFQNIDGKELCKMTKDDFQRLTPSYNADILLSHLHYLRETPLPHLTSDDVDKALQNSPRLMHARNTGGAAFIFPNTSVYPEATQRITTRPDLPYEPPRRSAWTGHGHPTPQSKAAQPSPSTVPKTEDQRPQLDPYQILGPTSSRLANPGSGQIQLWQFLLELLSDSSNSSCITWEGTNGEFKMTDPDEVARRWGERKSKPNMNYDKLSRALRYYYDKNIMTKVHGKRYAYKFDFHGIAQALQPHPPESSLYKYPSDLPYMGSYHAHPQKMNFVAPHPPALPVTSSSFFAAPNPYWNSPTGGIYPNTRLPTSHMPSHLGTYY
The conditions noted are these: protein: recombinant; tags: N-terminal GST; dsDNA, one strand shown. In short, it runs like this:
as §1

The target of the next assay is ELF1 (Homo sapiens, UniProt P32519 1-619). Particulars: protein: recombinant; tags: N-terminal GST; dsDNA, one strand shown. In short, it runs like this:
as §1

The next assay addresses T5, EHF (Homo sapiens, UniProt Q9NZC4 1-300).
T5 sequence: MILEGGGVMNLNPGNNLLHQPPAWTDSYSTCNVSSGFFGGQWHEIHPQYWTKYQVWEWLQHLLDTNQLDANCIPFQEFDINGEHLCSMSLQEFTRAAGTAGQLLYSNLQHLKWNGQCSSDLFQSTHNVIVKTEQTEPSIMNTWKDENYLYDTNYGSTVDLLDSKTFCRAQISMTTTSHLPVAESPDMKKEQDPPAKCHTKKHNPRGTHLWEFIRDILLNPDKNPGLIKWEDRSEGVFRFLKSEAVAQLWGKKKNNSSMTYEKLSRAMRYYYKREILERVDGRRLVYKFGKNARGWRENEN
Particulars: protein: recombinant; tags: N-terminal GST; dsDNA, one strand shown. In short, it runs like this:
as §1

Another assay has as its target SPI1 (Homo sapiens, UniProt P17947 1-270). The conditions noted are these: protein: recombinant; tags: N-terminal GST; dsDNA, one strand shown. In short, it runs like this:
as §1

For a further assay, the target named is SPIB (Homo sapiens, UniProt Q01892 1-262). Particulars: protein: recombinant; tags: N-terminal GST; dsDNA, one strand shown. In short, it runs like this:
as §1

The next assay concerns the target T6, ELK3 (Homo sapiens, UniProt P41970 1-407).
T6 sequence: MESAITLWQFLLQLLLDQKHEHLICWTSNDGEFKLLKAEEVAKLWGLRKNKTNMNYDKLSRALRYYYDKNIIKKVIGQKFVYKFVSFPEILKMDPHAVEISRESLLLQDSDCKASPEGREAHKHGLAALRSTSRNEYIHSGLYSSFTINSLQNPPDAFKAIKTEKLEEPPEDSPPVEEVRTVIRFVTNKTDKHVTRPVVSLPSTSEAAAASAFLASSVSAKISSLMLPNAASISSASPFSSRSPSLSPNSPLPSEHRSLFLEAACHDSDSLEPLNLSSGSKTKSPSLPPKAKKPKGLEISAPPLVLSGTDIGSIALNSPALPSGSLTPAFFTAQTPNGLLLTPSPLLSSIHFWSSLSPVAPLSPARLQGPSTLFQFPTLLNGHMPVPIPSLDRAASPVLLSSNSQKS
The conditions noted are these: protein: recombinant; tags: N-terminal GST; dsDNA, one strand shown. In outline:
as §1

The target in a further assay is T7, FEV (Homo sapiens, UniProt Q99581 1-238).
T7 sequence: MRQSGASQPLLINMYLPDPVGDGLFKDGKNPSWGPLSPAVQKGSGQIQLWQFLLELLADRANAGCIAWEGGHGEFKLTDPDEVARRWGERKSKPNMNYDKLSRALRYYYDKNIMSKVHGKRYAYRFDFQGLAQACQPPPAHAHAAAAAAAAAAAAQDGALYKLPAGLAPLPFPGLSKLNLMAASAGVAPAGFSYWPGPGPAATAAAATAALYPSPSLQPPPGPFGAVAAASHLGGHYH
Particulars: protein: recombinant; tags: N-terminal GST; dsDNA, one strand shown. In short, it runs like this: as §1

A further assay deals with ETV5 (Homo sapiens, UniProt P41161 1-510). Particulars: protein: recombinant; tags: N-terminal GST; dsDNA, one strand shown. In short, it runs like this:
as §1

A further assay concerns the target HSF1 (Homo sapiens, UniProt Q00613 1-529). Particulars: protein: recombinant; tags: N-terminal GST; chain copies: 3; dsDNA, one strand shown. In short, it runs like this: as §1
The next assay addresses T8, SPIC (Homo sapiens, UniProt Q8N5J4 1-248).
T8 sequence: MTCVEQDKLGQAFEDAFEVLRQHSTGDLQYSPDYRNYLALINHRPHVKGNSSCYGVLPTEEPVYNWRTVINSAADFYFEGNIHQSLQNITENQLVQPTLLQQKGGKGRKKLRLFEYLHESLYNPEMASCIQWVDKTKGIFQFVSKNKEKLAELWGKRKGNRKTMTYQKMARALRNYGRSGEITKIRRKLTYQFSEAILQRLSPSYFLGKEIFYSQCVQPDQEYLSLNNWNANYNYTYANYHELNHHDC
Particulars: protein: recombinant; tags: N-terminal GST; dsDNA, one strand shown. In short, it runs like this:
as §1

For a further assay, the target named is ELF4 (Homo sapiens, UniProt Q99607 1-663). Particulars: protein: recombinant; tags: N-terminal GST; dsDNA, one strand shown. In outline:
as §1

Another assay concerns the target T9, ELK4 (Homo sapiens, UniProt P28324-2 1-405).
T9 sequence: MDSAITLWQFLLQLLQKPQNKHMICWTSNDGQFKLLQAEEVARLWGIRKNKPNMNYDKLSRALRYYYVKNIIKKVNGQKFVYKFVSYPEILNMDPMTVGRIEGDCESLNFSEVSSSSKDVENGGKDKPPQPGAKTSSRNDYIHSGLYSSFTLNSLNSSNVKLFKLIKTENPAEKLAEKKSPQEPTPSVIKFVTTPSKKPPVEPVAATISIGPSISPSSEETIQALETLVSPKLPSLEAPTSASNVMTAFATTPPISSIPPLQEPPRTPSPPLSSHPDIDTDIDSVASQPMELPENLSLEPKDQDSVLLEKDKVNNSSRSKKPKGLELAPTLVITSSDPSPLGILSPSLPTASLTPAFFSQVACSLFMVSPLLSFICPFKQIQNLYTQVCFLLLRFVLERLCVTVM
The conditions noted are these: protein: recombinant; tags: N-terminal GST; dsDNA, one strand shown. In outline:
as §1

Another assay concerns the target T10, ETV2 (Homo sapiens, UniProt O00321 1-342).
T10 sequence: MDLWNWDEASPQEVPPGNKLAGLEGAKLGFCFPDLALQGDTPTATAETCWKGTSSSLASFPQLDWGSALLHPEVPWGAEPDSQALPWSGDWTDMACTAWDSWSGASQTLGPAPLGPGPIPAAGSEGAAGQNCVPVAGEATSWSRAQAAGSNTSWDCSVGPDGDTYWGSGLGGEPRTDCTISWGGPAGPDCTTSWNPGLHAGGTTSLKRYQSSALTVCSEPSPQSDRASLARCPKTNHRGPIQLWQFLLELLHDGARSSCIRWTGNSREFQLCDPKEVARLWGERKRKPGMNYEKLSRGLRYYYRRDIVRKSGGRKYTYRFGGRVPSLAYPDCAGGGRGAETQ
Particulars: protein: recombinant; tags: N-terminal GST; dsDNA, one strand shown. In outline: as §1

The target in a further assay is T11, ELF3 (Homo sapiens, UniProt P78545 1-371).
T11 sequence: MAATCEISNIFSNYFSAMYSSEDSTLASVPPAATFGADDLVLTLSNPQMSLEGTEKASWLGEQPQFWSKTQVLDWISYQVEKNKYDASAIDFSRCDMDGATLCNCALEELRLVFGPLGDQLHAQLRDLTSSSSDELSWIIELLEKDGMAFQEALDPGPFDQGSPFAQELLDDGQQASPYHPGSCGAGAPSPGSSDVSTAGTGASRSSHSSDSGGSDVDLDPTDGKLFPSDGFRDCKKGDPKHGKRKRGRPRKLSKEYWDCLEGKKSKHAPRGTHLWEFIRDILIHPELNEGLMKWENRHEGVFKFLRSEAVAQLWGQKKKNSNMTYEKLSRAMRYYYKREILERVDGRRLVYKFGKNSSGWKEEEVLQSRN
The conditions noted are these: protein: recombinant; tags: N-terminal GST; dsDNA, one strand shown. In short, it runs like this: as §1

In the next assay the target is ETV1 (Homo sapiens, UniProt P50549 1-477). The conditions noted are these: protein: recombinant; tags: N-terminal GST; dsDNA, one strand shown. In outline: as §1
Sequence of ETV1 (P50549 whole entry): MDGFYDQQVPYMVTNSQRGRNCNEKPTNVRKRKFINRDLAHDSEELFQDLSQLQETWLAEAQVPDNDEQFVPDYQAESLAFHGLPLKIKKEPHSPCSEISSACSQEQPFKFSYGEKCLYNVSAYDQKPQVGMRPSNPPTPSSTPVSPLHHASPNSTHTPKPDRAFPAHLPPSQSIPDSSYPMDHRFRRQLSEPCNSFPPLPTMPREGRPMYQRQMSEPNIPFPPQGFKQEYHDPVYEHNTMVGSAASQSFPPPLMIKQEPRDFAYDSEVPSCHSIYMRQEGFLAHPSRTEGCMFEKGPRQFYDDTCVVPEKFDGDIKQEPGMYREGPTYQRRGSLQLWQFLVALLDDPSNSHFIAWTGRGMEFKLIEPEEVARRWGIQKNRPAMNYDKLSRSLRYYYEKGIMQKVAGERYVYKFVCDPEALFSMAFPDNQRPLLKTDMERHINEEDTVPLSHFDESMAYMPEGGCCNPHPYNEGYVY

Sequence of HSF1 (Q00613 whole entry): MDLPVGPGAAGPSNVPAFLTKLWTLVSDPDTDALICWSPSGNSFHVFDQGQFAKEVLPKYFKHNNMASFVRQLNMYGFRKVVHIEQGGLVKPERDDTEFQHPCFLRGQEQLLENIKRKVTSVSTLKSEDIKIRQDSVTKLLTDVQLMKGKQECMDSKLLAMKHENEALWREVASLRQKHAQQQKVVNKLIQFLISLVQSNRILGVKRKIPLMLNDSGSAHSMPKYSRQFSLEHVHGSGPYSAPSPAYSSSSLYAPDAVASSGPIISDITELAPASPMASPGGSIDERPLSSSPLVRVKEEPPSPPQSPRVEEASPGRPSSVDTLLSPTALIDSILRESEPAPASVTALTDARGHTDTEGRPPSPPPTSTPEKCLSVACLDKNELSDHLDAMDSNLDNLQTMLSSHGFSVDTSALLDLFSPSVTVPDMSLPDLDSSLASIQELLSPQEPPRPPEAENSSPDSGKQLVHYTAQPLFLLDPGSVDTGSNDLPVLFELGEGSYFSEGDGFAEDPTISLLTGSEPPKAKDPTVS
Sequence of ETV5 (P41161 whole entry): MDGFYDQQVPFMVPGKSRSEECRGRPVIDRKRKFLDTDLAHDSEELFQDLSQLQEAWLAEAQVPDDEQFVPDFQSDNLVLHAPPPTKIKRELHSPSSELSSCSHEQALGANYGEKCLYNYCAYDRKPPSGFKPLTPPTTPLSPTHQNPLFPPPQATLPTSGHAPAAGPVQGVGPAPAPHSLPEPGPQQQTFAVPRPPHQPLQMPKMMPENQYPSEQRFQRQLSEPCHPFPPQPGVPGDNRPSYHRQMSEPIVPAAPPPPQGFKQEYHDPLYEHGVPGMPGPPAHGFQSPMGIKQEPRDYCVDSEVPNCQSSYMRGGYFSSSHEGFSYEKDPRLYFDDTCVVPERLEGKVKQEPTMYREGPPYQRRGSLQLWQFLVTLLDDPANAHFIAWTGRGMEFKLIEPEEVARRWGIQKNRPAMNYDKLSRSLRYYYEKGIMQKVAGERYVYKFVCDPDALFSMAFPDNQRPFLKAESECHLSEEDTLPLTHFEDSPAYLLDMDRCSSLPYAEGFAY
Sequence of ELF1 (P32519 whole entry): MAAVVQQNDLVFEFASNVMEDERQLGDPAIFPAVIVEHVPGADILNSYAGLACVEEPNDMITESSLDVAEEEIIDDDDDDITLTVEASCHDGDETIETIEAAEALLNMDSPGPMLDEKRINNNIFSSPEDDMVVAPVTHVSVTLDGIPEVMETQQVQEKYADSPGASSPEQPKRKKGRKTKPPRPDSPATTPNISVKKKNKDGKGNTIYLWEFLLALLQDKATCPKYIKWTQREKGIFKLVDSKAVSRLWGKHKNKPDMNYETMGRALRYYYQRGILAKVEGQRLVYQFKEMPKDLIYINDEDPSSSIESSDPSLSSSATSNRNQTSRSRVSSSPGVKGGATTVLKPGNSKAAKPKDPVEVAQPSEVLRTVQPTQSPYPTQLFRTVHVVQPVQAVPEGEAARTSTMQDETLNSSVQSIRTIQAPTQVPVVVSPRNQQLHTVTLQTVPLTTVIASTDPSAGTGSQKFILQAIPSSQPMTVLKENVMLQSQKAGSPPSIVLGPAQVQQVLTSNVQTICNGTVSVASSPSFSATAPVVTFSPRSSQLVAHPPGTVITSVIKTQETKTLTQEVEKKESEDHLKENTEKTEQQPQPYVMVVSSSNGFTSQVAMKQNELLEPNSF
Sequence of SPIB (Q01892 whole entry): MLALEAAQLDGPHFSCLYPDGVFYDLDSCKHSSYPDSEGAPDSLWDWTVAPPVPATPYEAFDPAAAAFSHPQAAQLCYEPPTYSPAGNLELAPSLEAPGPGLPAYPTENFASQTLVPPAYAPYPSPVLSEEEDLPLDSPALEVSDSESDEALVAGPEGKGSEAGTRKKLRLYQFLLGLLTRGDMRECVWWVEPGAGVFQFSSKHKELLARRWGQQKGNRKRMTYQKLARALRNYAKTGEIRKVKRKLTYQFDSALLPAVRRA
Sequence of ELF4 (Q99607 whole entry): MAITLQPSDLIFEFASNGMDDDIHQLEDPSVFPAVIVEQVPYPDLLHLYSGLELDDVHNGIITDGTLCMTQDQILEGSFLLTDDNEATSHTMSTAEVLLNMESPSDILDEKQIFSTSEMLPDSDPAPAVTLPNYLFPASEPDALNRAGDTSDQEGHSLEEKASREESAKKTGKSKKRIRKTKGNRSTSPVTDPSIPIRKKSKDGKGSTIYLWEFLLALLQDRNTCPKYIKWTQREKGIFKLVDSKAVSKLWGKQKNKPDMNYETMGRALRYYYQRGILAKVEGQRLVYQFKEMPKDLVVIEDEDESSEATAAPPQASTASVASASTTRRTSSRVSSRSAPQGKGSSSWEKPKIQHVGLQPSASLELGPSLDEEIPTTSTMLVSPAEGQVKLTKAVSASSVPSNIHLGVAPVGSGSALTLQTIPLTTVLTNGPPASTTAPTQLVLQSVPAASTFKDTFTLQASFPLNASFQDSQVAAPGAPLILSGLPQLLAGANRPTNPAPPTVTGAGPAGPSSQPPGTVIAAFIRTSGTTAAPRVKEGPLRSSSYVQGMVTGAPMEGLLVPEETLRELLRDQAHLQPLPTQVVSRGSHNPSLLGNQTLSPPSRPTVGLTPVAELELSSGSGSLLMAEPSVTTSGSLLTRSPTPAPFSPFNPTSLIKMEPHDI

Turning to CACGAC, the binding signal was 1.27 fold enrichment (6-mer frequency, TF over GST control) in the assay with FLI1; 1.29 fold enrichment (6-mer frequency, TF over GST control) in the assay with ELK1; 1.33 fold enrichment (6-mer frequency, TF over GST control) in the assay with GABPA; 1.22 fold enrichment (6-mer frequency, TF over GST control) in the assay with ERG; 1.21 fold enrichment (6-mer frequency, TF over GST control) with ELF1; 1.28 fold enrichment (6-mer frequency, TF over GST control) with EHF. In addition, the binding signal with SPI1 was 1.14 fold enrichment (6-mer frequency, TF over GST control); with SPIB, 1.23 fold enrichment (6-mer frequency, TF over GST control); with ELK3, 1.29 fold enrichment (6-mer frequency, TF over GST control); with FEV, 1.29 fold enrichment (6-mer frequency, TF over GST control); with ETV5 it was 1.28 fold enrichment (6-mer frequency, TF over GST control); with HSF1, 1.05 fold enrichment (6-mer frequency, TF over GST control). For the same sequence, the binding signal with SPIC is 1.26 fold enrichment (6-mer frequency, TF over GST control); with ELF4 it was 1.35 fold enrichment (6-mer frequency, TF over GST control); with ELK4, 1.53 fold enrichment (6-mer frequency, TF over GST control); with ETV2, 1.34 fold enrichment (6-mer frequency, TF over GST control); in the assay with ELF3 it was 1.32 fold enrichment (6-mer frequency, TF over GST control); with ETV1 it was 1.15 fold enrichment (6-mer frequency, TF over GST control).
